# Source: PubChem BioAssay
# Activity calls are given as the source filed them. How the calls were made is not given here.
# Molecular target: Pantothenate synthetase (Mycobacterium tuberculosis (strain ATCC 25618 / H37Rv)) (UniProt P9WIL5)
# Assay: Coupled enzyme confirmation of inhibitors against recombinant Mtb PanC (AID 375);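 further: 0% = full reaction with vehicle and 100% = no enzyme background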
# Details: coupled enzyme assay; at 10 µM, hits give high values
# Pantothenate synthetase (Mycobacterium tuberculosis (strain ATCC 25618 / H37Rv)), sequence (P9WIL5 whole entry, looked up): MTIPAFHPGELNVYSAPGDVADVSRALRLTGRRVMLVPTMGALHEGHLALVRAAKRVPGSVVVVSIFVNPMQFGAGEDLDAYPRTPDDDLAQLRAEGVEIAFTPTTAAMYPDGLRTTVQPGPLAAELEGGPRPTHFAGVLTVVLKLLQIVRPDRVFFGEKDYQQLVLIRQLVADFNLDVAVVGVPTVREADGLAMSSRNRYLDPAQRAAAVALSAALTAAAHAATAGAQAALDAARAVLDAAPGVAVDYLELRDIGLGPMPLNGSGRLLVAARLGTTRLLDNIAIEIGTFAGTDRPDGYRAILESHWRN
row,SMILES,inhibition
1,CCOC(=O)N1CCN(C(=O)c2csc3c2CCCCC3)CC1,0% (inactive)
2,CCOC(=O)CC1(CC(=O)OCC)NC(=O)c2c(C)sc(C(=O)OCC)c2N1,1% (inactive)
3,CCOC(=O)C1CCN(Cc2ccc(C(=O)OC)cc2)CC1,1% (inactive)
4,COC(=O)c1c(N)nc(C)n1-c1ccc(OC)cc1,0% (inactive)
5,O=C(OCN1C(=O)c2ccccc2C1=O)c1ccc2c(=O)n3c(nc2c1)CCC3,0% (inactive)
6,COc1ccccc1C(O)P(=O)(OC(C)C)c1ccc(N(C)C)cc1 (stereo not given),0% (inactive)
7,CC(C)(C)C1=Nn2c(nnc2-c2n[nH]c3c2CCC3)SC1,8% (inactive)
8,COC(=O)CNC(=O)c1c(C)cc(=O)oc1C,3% (inactive)
9,COc1ccccc1CCNC(=O)C1CCCO1 (stereo not given),0% (inactive)
10,O=C(CCNS(=O)(=O)c1ccc(Br)s1)N1CCCCC1,0% (inactive)
11,CCCCc1ccc(NC(=O)c2c(C)noc2C)cc1,8% (inactive)
12,CCN1C(=O)c2cccc3c(NC(=O)c4ccc5c(c4)OCCO5)ccc1c23,0% (inactive)
13,N#Cc1cc2ccccc2nc1SCC(=O)Nc1ccccc1N1CCOCC1,0% (inactive)
14,CCOC(=O)CC(=O)CSc1[nH]c(=O)cc(C)c1C#N,8% (inactive)
15,CN(C)c1ccc(NC(=O)CSCc2nc3c(nnn3Cc3ccc(F)cc3)c(=O)[nH]2)cc1,3% (inactive)
16,COc1ccccc1C1N(c2ccc(F)cc2)C(=O)C2CCCN21 (stereo not given),0% (inactive)
17,O=C(CCNS(=O)(=O)c1cccc2nsnc12)NCc1cccs1,1% (inactive)
18,Cc1ccccc1C(=O)NC1CCN(Cc2nnnn2CCc2ccccc2)CC1,14% (inactive)
19,O=C(Nc1nnc(SCC(=O)N2CCCCC2)s1)C1CCCCC1,5% (inactive)
20,Cc1ccc2c(c1)NC(=O)C(CC(=O)NCCN(CC(C)C)CC(C)C)O2 (stereo not given),2% (inactive)

row,SMILES,inhibition
1,CCOC(=O)C(C)Sc1nc2c(cnn2-c2ccc(C)cc2)c(=O)[nH]1 (stereo not given),5% (inactive)
2,Cc1oc(-c2cccc(Cl)c2)nc1CN1CCC(C(=O)N2CCN(c3ccccc3F)CC2)CC1,2% (inactive)
3,COC(=O)c1ccsc1NC(=O)CN1C(=O)CCC1=O,0% (inactive)
4,N#Cc1c(N)c(C(=O)c2ccccc2)n2c1CCCC2,6% (inactive)
5,COc1ccc(CCNC(=O)CSc2nncn2N)cc1OC,5% (inactive)
6,Cn1c(=O)n(CCN2CCOCC2)c(=O)c2c1nc1n2CCN1c1ccccc1,2% (inactive)
7,CC1(CC(=O)O)C(=O)N=C2C=CC=CN21 (stereo not given),0% (inactive)
8,CC(C)c1nnc(NC(=O)C2CCCCC2)s1,1% (inactive)
9,O=C(Nc1ncc(Br)s1)C1CCCN1S(=O)(=O)c1cccc2cccnc12 (stereo not given),0% (inactive)
10,CCCCN(CCCC)CCn1cnc2c([nH]c3ccc(OC)cc32)c1=O,4% (inactive)
11,c1n[nH]c(SCCCCSc2ncn[nH]2)n1,6% (inactive)
12,CCn1c2ccccc2c2cc(Nc3cc(C)nc4ncnn34)ccc21,0% (inactive)
13,c1ccc2ncc(-n3cnnn3)cc2c1,0% (inactive)
14,Cc1cc(NC(=O)CN2CCC(O)(c3cccc(F)c3)CC2)no1,0% (inactive)
15,CCOC(=O)N1CCN(c2c(NCC3CCN(Cc4cccc(C)c4)CC3)c(=O)c2=O)CC1,4% (inactive)
16,NC(=O)C1(N2CCCCC2)CCN(Cc2ccccc2Cl)CC1,0% (inactive)
17,CC(C)(C)C(=O)CCN1C(=O)C2(OCCO2)c2ccccc21,0% (inactive)
18,CCC(C)(C(=O)NC1CCCCC1)N(Cc1ccco1)C(=O)c1ccc2c(c1)OCO2 (stereo not given),0% (inactive)
19,CCC(=O)N1CCc2cc(S(=O)(=O)CCC(=O)Nc3ccc(F)c(F)c3)ccc21,0% (inactive)
20,Nc1sccc1C(=O)c1ccccc1,4% (inactive)
